# PREPL inh = human PREPL enzyme inhibition. recombinant PREPL, fluorescence polarization activity-based probe. inhibition, % at 5.96 µM. hit rate 0.68% among 320,000. AID 2751
# LYPLA2 inh = counter-screen for PME1 inhibitors: inhibitors of human LYPLA2. O95372. inhibition, % at 5.9 µM. recombinant LYPLA2, FP-Rh probe fluorescence polarization. AID 2177. hit rate 0.38% among 320,000;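 active = inhibition above the screen-wide mean plus 3 SD, limit set per campaign, cut at about 26% in these data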
# Target sequence (O95372 whole entry, looked up): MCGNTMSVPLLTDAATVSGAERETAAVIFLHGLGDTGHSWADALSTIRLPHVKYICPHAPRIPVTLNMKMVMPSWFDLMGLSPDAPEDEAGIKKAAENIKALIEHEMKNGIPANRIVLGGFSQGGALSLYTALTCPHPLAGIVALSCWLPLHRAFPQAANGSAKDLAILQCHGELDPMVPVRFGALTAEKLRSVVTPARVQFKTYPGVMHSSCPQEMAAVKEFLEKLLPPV
# MEX-5 binding = C. elegans MEX-5 TCR-2 RNA binding activity; Q9XUB2; MEX-5/FITC-TCR2 RNA binding, fluorescence polarization; stronger effect = lower value; activity score (negative = inhibition of binding), % at 10 µM; hit rate 0.38% among 300,000;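 active = inhibition past about -25% in most replicates, and total fluorescence under double the plate's negative control median, limit read from the data; inconclusive = replicates evenly split on the limit, or fluorescence at least double controls; inactive = too little inhibition in most replicates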
# PME-1 primary = blocks human protein phosphatase methylesterase 1; hit rate 0.53% among 320,000; recombinant PME-1, FP-Rh probe fluorescence polarization; inhibition, % at 5.9 µM; Q9Y570;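 active = inhibition above the campaign mean of all compounds plus 3 SD, cut at about 26% in these data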;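 also: competitive labeling of PME-1 active site by serine hydrolase directed probe; inhibitors block probe labeling so polarization falls and inhibition rises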
# Fam108B inh = blocks mouse Fam108B hydrolase in RBBP9 counter-screen | hit rate 0.33% among 300,000 | AID 1947 | inhibition, % at 9.51 µM | recombinant Fam108B, FP-Rh probe fluorescence polarization;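 active = inhibition above the screen mean inhibition plus 3 SD, computed separately per campaign, cut at about 18% in these data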;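 also: inhibitors lower polarization as less probe binds the enzyme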
# LYPLA1 counter = blocks human lysophospholipase 1, a PME1 counter-screen. recombinant LYPLA1, FP-Rh probe fluorescence polarization. inhibition, % at 5.9 µM. hit rate 0.16% among 320,000. AID 2174;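 active = inhibition above the mean of all tested compounds plus 3 SD, set per campaign, cut at about 14% in these data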;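 also: inhibitors block serine hydrolase probe labeling of LYPLA1 so polarization falls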
# Target sequence (O75608 whole entry, looked up): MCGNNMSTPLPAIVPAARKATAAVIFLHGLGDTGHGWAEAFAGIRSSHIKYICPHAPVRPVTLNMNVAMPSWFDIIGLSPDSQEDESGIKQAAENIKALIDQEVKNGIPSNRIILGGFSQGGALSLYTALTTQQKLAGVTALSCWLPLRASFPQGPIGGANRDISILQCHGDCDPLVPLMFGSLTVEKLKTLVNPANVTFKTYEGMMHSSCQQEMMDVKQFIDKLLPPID
# LYPLA2 conf = counter-screen for PME1 inhibitors: confirmation of human LYPLA2 inhibitors | shares compounds with LYPLA2 inh | recombinant LYPLA2, FP-Rh probe fluorescence polarization | inhibition, % at 5.9 µM | hit rate 72% among 1,100 | AID 2232;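 active = mean inhibition across replicates above the hit cutoff set in the primary screen, cut at about 26% in these data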;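 also: blocked labeling of the enzyme by serine hydrolase FP-Rh probe lowers polarization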
# LYPLA2 ABPP = inhibitors of human LYPLA2. rhLYPLA2 in mouse brain proteome, gel ABPP FP-Rh. inhibition, % at 20 µM. shares compounds with LYPLA2 inh. hit rate 30% among 150;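 active = inhibition of LYPLA2 enzyme probe labeling above about 50%, limit read from the data; inactive = inhibition below that limit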;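 also: loss of FP-Rh probe labeling of the LYPLA2 gel band measured as band density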
# PREPL confirm = confirmation of human PREPL enzyme inhibitors. shares compounds with PREPL inh. recombinant PREPL, fluorescence polarization activity probe. inhibition, % at 5.96 µM. hit rate 67% among 2,000
# A number is an active result; 0 = inactive; ? = inconclusive; - = no result shown. Sampled rows, rich in hits. Any-hit rate of the full collection: about 1.6%. Rule as the data show it, unless noted: active = inhibition above about 43%; inactive = the rest.
SMILES,PREPL inh,LYPLA2 inh,MEX-5 binding,PME-1 primary,Fam108B inh,LYPLA1 counter,LYPLA2 conf,others
COc1ccccc1NC(=O)CCn1c(=O)c2cccn2c2ccccc21,0,26.1,0,0,0,0,0,
COc1ccc(-n2nc(C(=O)NCC(=O)N3CCCC3)c3ccccc3c2=O)c(OC)c1,0,0,0,0,0,0,-,
Cc1ccc(C(=O)N2CCN(c3ccc(NC(=O)COc4ccccc4C)cc3)CC2)cc1,52,29,0,0,0,0,27,PREPL confirm=51
CN1CCN(C2=NC(=O)/C(=C/c3cn[nH]c3-c3ccccc3)S2)CC1,0,0,0,0,0,0,-,
CC(C)c1nnc(NC(=O)CCC(=O)N2CCN(c3ccc(F)cc3)CC2)s1,0,0,0,0,0,0,-,
O=C(NCC1CCN(c2ccc(S(=O)(=O)N3CCOCC3)cc2)CC1)c1cccc(Cl)c1,0,31.7,0,0,0,0,30.7,
O=C(Nc1ccc(S(=O)(=O)N2CCCC2)cc1)c1c(F)cccc1F,0,27.6,0,0,0,0,0,
O=Cc1cccc(Oc2ccc([N+](=O)[O-])cc2[N+](=O)[O-])c1,0,41.5,0,0,0,0,27.2,
Cc1cc(C)cc(NC(=O)c2ccc(S(=O)(=O)N(C)CC3CCCO3)cc2)c1 (stereo not drawn),0,0,0,0,0,0,-,
COc1cc(/C=C(/C#N)c2nc3ccccc3[nH]2)ccc1OCC(=O)Nc1ccccc1C,0,0,-,0,0,0,-,
Cc1cc(Oc2cc(N)cc([N+](=O)[O-])c2)ccc1Cl,0,42,0,0,0,0,39,
O=C(CCCn1c(=O)[nH]c2ccccc2c1=O)Nc1ccc(F)cc1,0,0,0,0,0,0,-,
Cc1cc(=O)oc(C)c1C(=O)NCc1ccco1,0,0,0,0,0,0,-,
NCCCC[C@H]1NC(=O)[C@H](CCC(=O)O)NC(=O)c2cc([N+](=O)[O-])cc(I)c2OCC[C@@H](C(N)=O)NC1=O,0,0,-,0,0,0,-,
COc1ccc(NC(=O)CO/N=C2\CCCc3nonc32)cc1,0,0,0,0,0,0,-,
CCCN(CCC)CC(O)Cn1cc(/C=C/C(=O)c2ccccc2)c2ccccc21 (stereo not drawn),-,-,0,-,-,-,-,
COC(=O)Cc1ccc(NC(=O)c2ccc3c(c2)C(=O)N(Cc2cccnc2)C3=O)cc1,0,28,0,0,0,0,26,
Oc1ccc(Br)cc1CNc1nccs1,0,0,0,0,0,0,-,
C#CCOCCOCCOCCNc1nc(N2CCN(C(=O)CCCCCCCCCCNC(=O)Cn3cc(CCCCCN)nn3)CC2)nc(N2CCN(C(=O)CCCCCCCCCCNC(=O)[C@H]([C@@H](C)CC)n3cc(CCCCCN)nn3)CC2)n1,62,31,-,0,0,0,0,PREPL confirm=57
O=C1c2ccc(Oc3ccc4c(c3)C(=O)N(CCCO)C4=O)cc2C(=O)N1CCCO,0,29,0,0,0,0,0,
O=C(NC(=S)N1CCN(c2ccc(C(F)(F)F)cc2[N+](=O)[O-])CC1)c1cccs1,0,35.7,0,0,0,0,29.5,
COc1ccc(CN2C(=O)c3ccccc3C2=O)cc1C(=O)N(C)CC(=O)Nc1c(C)cccc1C,0,0,-,0,-,0,-,
COc1ccccc1C1=NOC(COc2ccc3c(C)cc(=O)oc3c2)C1 (stereo not drawn),0,0,0,0,0,0,-,
O=C(Nc1nsc(-c2ccccc2)n1)c1ccc(F)cc1,0,0,0,0,0,0,-,
COc1ccc(C(=O)C2CCN(CC(=O)Nc3ccccc3F)CC2)cc1,0,0,0,0,0,0,-,
SMILES,PREPL inh,LYPLA2 inh,MEX-5 binding,PME-1 primary,Fam108B inh,LYPLA1 counter,LYPLA2 conf,others
COc1cc(/C=N/NC(=O)Cc2ccccc2)ccc1Oc1ccc([N+](=O)[O-])cc1[N+](=O)[O-],0,40,0,0,0,0,31,
CC(=O)Nc1ccc(S(=O)(=O)NC(C)C(=O)NCCc2ccc(F)cc2)cc1 (stereo not drawn),0,0,0,0,0,0,-,
O=C(Nc1ccc(S(=O)(=O)C(F)F)cc1)c1cccc(S(=O)(=O)N2CCOCC2)c1,0,35.3,0,0,0,0,37.6,
O=C(O)C1Nc2c(O)cc(Cl)c([N+](=O)[O-])c2C2C=CCC12 (stereo not drawn),94,35,-60,0,79,0,0,PREPL confirm=0
O=C1N=C(N2CCN(c3ccccc3)CC2)S/C1=C/c1cccs1,0,34,0,0,0,0,38,
CCCCC1CCC(c2nc(-c3ccccn3)no2)CC1 (stereo not drawn),0,28.6,0,0,0,0,37.6,
O=C(NCCCC1CCCC1)C1CCC(=O)N(Cc2ccc(Cl)cc2)C1 (stereo not drawn),0,27.5,0,0,0,0,33.7,
C#CCOCCOCCOCCNc1nc(N2CCN(C(=O)CCCCCCCCCCNC(=O)[C@H]([C@@H](C)CC)n3cc(CCCCCN)nn3)CC2)nc(N2CCN(C(=O)CCCCCCCCCCNC(=O)[C@@H]([C@H](C)O)n3cc(C)nn3)CC2)n1,46,29,-,0,0,0,29,PREPL confirm=0
CC1CCCN(Cc2cccc(Oc3ccccc3)c2)C1 (stereo not drawn),0,0,0,0,0,0,-,
O=C(c1ccc(F)cc1)C1CCN(CCn2c(=O)[nH]c3ccccc3c2=O)CC1,0,33.3,0,0,0,0,36.1,
N#C/C(=C\c1ccc(N2CCOCC2)c([N+](=O)[O-])c1)c1nc2ccccc2[nH]1,45,31,0,0,0,0,53,PREPL confirm=0
CO/N=C/c1ccc(N2CCN(C(=O)c3ccc(F)cc3)CC2)c([N+](=O)[O-])c1,0,48.0,0,0,0,0,49.9,
Cc1nn(-c2ccccc2)c(C)c1C(=O)OCC(=O)Nc1ccccc1,0,39.0,-,0,-,0,0,
O=C1CC(N2CCC(c3nc4ccccc4o3)CC2)C(=O)N1c1ccc(Cl)c(C(F)(F)F)c1 (stereo not drawn),0,27,0,0,0,0,33,
CCOC(=O)c1ccccc1-n1c(C)cc(C2N=C(N)Nc3nc4ccccc4n32)c1C (stereo not drawn),0,71,-,0,0,0,77,
